Reference: PubChem BioAssay (NCATS)
Records with an inconclusive call do not appear. Activity calls are given as the source filed them. The call rests on the fitted dose curve; in most records, active means well fitted inhibition curve with a large enough effect; inconclusive means small, poorly fitted or top-dose-only effect; inactive means flat fitted curve, though single readings scatter.

system: MCC-26; assay: qHTS assay to identify novel small-molecules to repurpose for Merkel cell carcinoma treatment (AID 1296009); settings: MCC and control cell lines, CellTiter-Glo viability, 72 h; series mostly up to 46 µM; activity change, negative = cytotoxicity: at the top concentration; further: nearly all actives have a fitted effect of over 60% in size
Text: MCC is a rare and aggressive neuroendocrine skin cancer with limited treatment options. Approximately 80% of MCCs have the Merkel cell polyomavirus (MCPyV) DNA integrated into the host genome (virus-positive: VP-MCC) and viral oncogenes drive oncogenesis. The remaining MCCs are virus-negative (VN-MCC) and are caused by UV mutagenesis. To identify novel treatments for VP-MCC and/or VN-MCC we screened three VP-MCC cell lines (WAGA, MKL-1, MKL-2), three VN-MCC cell lines (MCC-13, MCC-26, UISO), and four immortalized, non-transformed control cell lines (HaCaT, HEK293T, CRL7250, NIH-3T3) against ~2,400 compounds in the NCGC Pharmaceutical Collection (NPC) and ~1,900 compounds in the Mechanism Interrogation PlatE (MiPE). Using cell viability as a readout (CellTiter-Glo assay) we found both overlapping and distinct drugs that can be repurposed for the treatment of VP-MCC and VN-MCC.
A high-throughput screen was conducted in 1536-well white flat bottom plates (Corning) on a Kalypsys robotic system. Cell lines WAGA, MKL-1, MKL-2, MCC-13, MCC-26, UISO, HaCaT, HEK293T, CRL7250, and NIH-3T3 were screened against 2 small molecule annotated drug libraries NPC and MIPE in dose response (8 and 11 pt. respectively) measuring cell viability after 72 hours of incubation. […] A 1,536 pintool (Kalypsys) was used to transfer 23 nL of compound in DMSO to the 1,536-well assay plates. After 72 hr incubation at 37 degree celsius, 2.5 uL of CellTiter-Glo (Promega) was dispensed into each well using a BiorapTR. Plates were incubated at room temperature for 10 min, transferred to a ViewLux (PerkinElmer) and the luminescence was recorded using an exposure time of 2 seconds. Relative luminescence units (RLUs) were normalized to in-plate controls (no cells as a positive (cytotoxicity) control, DMSO as negative control) and the normalized data was processed using NCATS in-house software.
On the % scale 0 is the no-effect control and ±100 the full control effect; potency means the concentration at half of the fitted maximal effect.

| SMILES | activity change, negative = cytotoxicity | Potency |
| --- | --- | --- |
| CCC(=C(CC)c1ccc(O)cc1)c1ccc(O)cc1 | -5.58% (inactive) | – |
| Fc1ccc(CNc2ncnc3ccc(F)cc23)cc1 | -18.1% (inactive) | – |
| CC(C)n1c(C=C[C@H](O)C[C@H](O)CC(=O)O)c(-c2ccc(F)cc2)c2ccccc21 | – | 20.9 µM (active) |
| Clc1ccc(C2(c3ccc(-c4cn[nH]c4)cc3)CCNCC2)cc1 | -3.07% (inactive) | – |
| CN1CCC(COc2cnc(-c3cccc(Cn4nc(-c5cccc(C#N)c5)ccc4=O)c3)nc2)CC1 | 1.06% (inactive) | – |
| COc1cccc(OC)c1-c1cc(C(=O)NC2(C(=O)O)C3CC4CC(C3)CC2C4)nn1-c1ccnc2cc(Cl)ccc12 (stereo not given) | -0.937% (inactive) | – |
| CCCCCOC(=O)Nc1nc(=O)n([C@@H]2O[C@H](C)[C@@H](O)C2O)cc1F (stereo not given in full) | -18% (inactive) | – |
| COc1cc2ncnc(Nc3cc(Br)c(O)c(Br)c3)c2cc1OC | -6.81% (inactive) | – |
| CC=C(C(=CC)c1ccc(O)cc1)c1ccc(O)cc1 | 4.59% (inactive) | – |
| COc1ccc(C=CC(=O)Nc2ccccc2C(=O)O)cc1OC | 5.16% (inactive) | – |
| Nc1ncnc2c1c(-c1cccc(OCc3ccccc3)c1)cn2C1CC(CN2CCC2)C1 (stereo not given) | -6.52% (inactive) | – |
| O=C(O)c1nc(=O)[nH]c(=O)[nH]1 | -6.3% [at 16.1 µM] (inactive) | – |
| NS(=O)(=O)c1ccc(Nc2nc(OCC3CCCCC3)c3[nH]cnc3n2)cc1 | -24.7% (inactive) | – |
| Cc1cc(-c2ncc(CC(=O)Nc3ccc(-c4cnccn4)cn3)cc2C)ccn1 | -14.6% (inactive) | – |
| CN1CC(=O)NC1=NC(=O)Nc1cccc(Cl)c1 | 3.19% (inactive) | – |
| COC(=O)[C@H](c1ccccc1Cl)N1CCc2sccc2C1 | 3.12% (inactive) | – |
| COc1ccc2c(c1)c(C1=C(c3c[nH]c4ccccc34)C(=O)NC1=O)cn2CCCN(C)C | -19.1% (inactive) | – |
| CN(C)CCCNC(=O)c1ccc(-c2cc(O)c3ncccc3c2)cc1 | -1.47% (inactive) | – |
| CN[C@@H]1CN(c2ccc3c(=O)c(C(=O)O)cn(-c4nccs4)c3n2)C[C@@H]1OC | -9.67% [at 16.1 µM] (inactive) | – |
| N#CC1(c2cccc(C(=O)Nc3cc(Oc4ccc5nc(NC(=O)C6CC6)sc5n4)ccc3F)c2Cl)CC1 | – | 11.8 µM (active) |

| SMILES | activity change, negative = cytotoxicity | Potency |
| --- | --- | --- |
| O[C@@H](COc1cccc2ncccc12)CN1CCN(C2c3ccccc3[C@@H]3[C@H](c4ccccc42)C3(F)F)CC1 (stereo not given in full) | -15.8% (inactive) | – |
| COc1nccc(-c2c(-c3ccc(F)cc3)ncn2C2CCNCC2)n1 | -6.66% (inactive) | – |
| Cc1cc(NC(=O)Nc2ccc(N(C)C)cc2)c2cc(F)cc(F)c2n1 | 1.08% (inactive) | – |
| C[C@@H]1CC=CC=CC=CC=C[C@@H](O[C@@H]2O[C@H](C)[C@@H](O)[C@H](N)[C@H]2O)C[C@@H]2O[C@](O)(C[C@@H](O)C[C@@H]3O[C@@H]3C=CC(=O)O1)C[C@H](O)[C@@H]2C(=O)O | -1.47% (inactive) | – |
| CC1=C(C(=O)Nc2cc3cn[nH]c3cc2F)C(c2ccc(C(F)(F)F)cc2)CC(=O)N1 (stereo not given) | -9.65% (inactive) | – |
| CCC(c1ccc(O)cc1)C(CC)c1ccc(O)cc1 (stereo not given) | -19% (inactive) | – |
| COc1cc(Nc2nc3ccccc3nc2NS(=O)(=O)c2ccc(NC(=O)c3ccc(C)c(OC)c3)cc2)cc(OC)c1 | -2.37% (inactive) | – |
| COc1cc(Cl)cn2c(-c3cccc(NC4CNC4)n3)cnc12 | -8.67% (inactive) | – |
| O=C1C(CCC(O)c2ccc(F)cc2)C(c2ccc(O)cc2)N1c1ccc(F)cc1 (stereo not given) | -0.987% (inactive) | – |
| CCN1C[C@H](C)n2c(c(O)c3c(=O)n(Cc4ccc(F)c(Cl)c4)nc(C(=O)NC)c32)C1=O | -3.09% (inactive) | – |
| Cc1ccc(C2=Nc3ccc(Cl)cc3OC2)cc1 | -19.3% (inactive) | – |
| O=C(CCCN1CCN(c2ccc(F)cc2)CC1)NC1c2ccccc2CSc2ccccc21 (stereo not given) | -5.98% (inactive) | – |
| CN(C)CCN(Cc1ccc(Cl)cc1)c1ccccn1 | -1.4% (inactive) | – |
| CNC(=O)[C@H](CC1=CN=C2C=CCC=C12)NC(=O)[C@@H](CC(=O)NO)CC(C)C | -4.11% (inactive) | – |
| CO[C@H]1/C=C\O[C@@]2(C)Oc3c(C)c(O)c4c(O)c(c5c(nc6cc(C)ccn65)c4c3C2=O)NC(=O)C(C)=CC=C[C@H](C)[C@H](O)[C@@H](C)[C@@H](O)[C@@H](C)[C@H](OC(C)=O)[C@H]1C | -4.92% (inactive) | – |
| Cc1ccccc1C(C(=O)NC1CCCCC1)N(C(=O)CNc1ccc(C#N)cc1)c1cccc(F)c1 (stereo not given) | 3% (inactive) | – |
| CNc1nc(-c2ccc3c(N)n[nH]c3c2)cc(N2C[C@@H](C(=O)NC3CCCCC3)CC[C@@H]2C)n1 | -5.2% (inactive) | – |
| COc1ccc2nc3cc(Cl)ccc3c(Nc3cc(CN4CCCC4)c(O)c(CN4CCCC4)c3)c2n1 | -10.9% (inactive) | – |
| CCCCN(CCCC)CC(O)c1cc(Cl)cc2c1-c1ccc(Cl)cc1C2=Cc1ccc(Cl)cc1 (stereo not given) | -0.904% (inactive) | – |
| CCC=CC[C@H]1C(=O)CC[C@@H]1CC(=O)OC | -12.7% (inactive) | – |
